Counter-ions that a name gives are not always drawn.
Tested on: MDA-MB-468
Assay: phospho-S6 immunofluorescence (DAPI-normalised), per-plate z-score; higher = higher phospho-S6 signal (less pathway suppression)
Conditions: 24 h
Experimental: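 GPCR-targeted compound library (MedChemExpress HY-L006) tested on MDA-MB-468 PTEN-null TNBC cells in 384-well plates at 0.1, 1 or 10 uM, combined with vehicle, GDC0941 450 nM or lapatinib 1 uM, for 24 h. Phospho-S6 (S240/244) immunofluorescence normalised to DAPI and expressed as a per-plate z-score; values are the mean of biological triplicates.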

SMILES	phospho-S6 immunofluorescence (z-score) (co-treatment: GDC0941 450 nM)	phospho-S6 immunofluorescence (z-score) (co-treatment: lapatinib 1 uM)	phospho-S6 immunofluorescence (z-score) (co-treatment: vehicle)
OCCOCCN1CCN(C2=Nc3ccccc3Sc3ccccc32)CC1 [Quetiapine (fumarate)] (compound 10 µM)	-0.84	0.29	-0.03
COC(c1ccccc1)(c1ccccc1)[C@H](Oc1nc(C)cc(C)n1)C(=O)O [Ambrisentan] (compound 10 µM)	1.18	0.5	-0.07
COc1ccc(/C=C/C(=O)Nc2ccccc2C(=O)O)cc1OC [Tranilast] (compound 10 µM)	1.77	-0.19	0.33
O=S(=O)(c1ccccc1)c1cnc2c(N3CCNCC3)cccc2c1 (compound 10 µM)	0.13	-2.25	0.76
CN(C)CCCN1c2ccccc2CCc2ccc(Cl)cc21 [Clomipramine (hydrochloride)] (compound 10 µM)	-1.98	-3.26	-1.14
C=CCN1CCCC1CNC(=O)c1cc(S(N)(=O)=O)cc(OC)c1OC (stereo not given) [Veralipride] (compound 10 µM)	-0.02	1.05	0.08
CCC1(c2c[nH]cn2)Cc2ccccc2C1 [Atipamezole (hydrochloride)] (compound 10 µM)	-0.61	0.37	1.24
CCCCCCn1c(O)c(N=NC(=O)c2ccccc2)c2ccccc21 (compound 10 µM)	-2.97	-0.75	0.59
CC(C)(C(=O)O)c1ccc(C(O)CCCN2CCC(C(O)(c3ccccc3)c3ccccc3)CC2)cc1 (stereo not given) [Fexofenadine (hydrochloride)] (compound 10 µM)	-0.31	-0.84	-0.42
CNC(=O)[C@H]1O[C@@H](n2cnc3c(NCc4cccc(I)c4)nc(Cl)nc32)[C@H](O)[C@@H]1O (compound 10 µM)	-1.27	-1.18	-2.34
CCCCOc1ccc(C(=O)Nc2ccc(F)cc2F)cc1 (compound 10 µM)	-0.51	-1.06	0.89
CC(NCCc1ccc(O)cc1)C(O)c1ccc(O)cc1 (stereo not given) [Ritodrine (hydrochloride)] (compound 10 µM)	-0.01	1.26	0.06
COc1cc(NC(=O)c2ccccn2)ccc1Cl (compound 10 µM)	-0.65	-0.21	0.28
CN(C)CCCN1c2ccccc2Sc2ccccc21 [Promazine (hydrochloride)] (compound 10 µM)	-0.07	-1.25	0.4
COC(=O)[C@@H]1[C@H]2C[C@H]3c4[nH]c5ccccc5c4CCN3C[C@@H]2CC[C@@H]1O [Yohimbine (Hydrochloride)] (compound 10 µM)	0.62	0.56	1.59
c1ccc(NCc2ccc(CNc3ccccn3)cc2)nc1 (compound 10 µM)	0.88	-0.48	0.72
COc1ccc(-c2oc3c(CC=C(C)C)c(O)cc(O)c3c(=O)c2O[C@@H]2O[C@@H](C)[C@H](O)[C@@H](O)[C@H]2O)cc1 [Baohuoside I] (compound 10 µM)	-5.72	-5.94	-7.08
COc1nc(C)cnc1NS(=O)(=O)c1cccnc1-c1ccc(-c2nnco2)cc1 [Zibotentan] (compound 10 µM)	-2.05	-0.19	-2.06
O=C(O[C@H]1CN2CCC1CC2)N1CCc2ccccc2[C@@H]1c1ccccc1 [Solifenacin (Succinate)] (compound 10 µM)	1.65	1.13	-0.65
CCc1c(C(=O)NCCc2ccc(N3CCCCC3)cc2)[nH]c2ccc(Cl)cc12 (compound 10 µM)	-1.02	-0.3	0.27
O=C1Cc2cc(CCN3CCN(c4nsc5ccccc45)CC3)c(Cl)cc2N1 [Ziprasidone (hydrochloride monohydrate)] (compound 10 µM)	-5.1	-9.79	-5.97
CC(=O)OC(C)C[N+](C)(C)C (stereo not given) [Methacholine (chloride)] (compound 10 µM)	0.63	0.47	1
CC(C)[N+]1(C)[C@@H]2CC[C@H]1C[C@@H](OC(=O)C(CO)c1ccccc1)C2 (stereo not given in full) [Ipratropium (bromide)] (compound 10 µM)	-0.02	0.28	-0.61
c1ccc2c(c1)CCCC2C1=NCCN1 (stereo not given) [Tetrahydrozoline (hydrochloride)] (compound 10 µM)	0.32	0.87	0.75
CC(C)N(CCCCOCC(=O)NS(C)(=O)=O)c1cnc(-c2ccccc2)c(-c2ccccc2)n1 (compound 10 µM)	0.87	0.26	-0.38

Source: the supplement of paper PMC7411640
